From PubChem BioAssay (Tox21)
Records with an inconclusive call do not appear. Where a call stands in place of a potency, no number is given. Calls of active or inactive are those of the source. Unless noted, the call rests on the fitted dose curve; in most records, active means well fitted curve in the direction sought with a large enough effect in the repeat runs; inconclusive means weak or mixed curves; inactive means no such curve, though single readings can be large; an effect the other way counts as inactive or inconclusive.

Tests used:
[1] = qHTS assay to identify small molecule antagonists of the estrogen related receptor (ERR) signaling pathway - cell viability counter screen (AID 1224818); further: series mostly up to about 46 µM
In short: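 Fluorescence from CellTiter-Fluor, read 30 min after reagent addition at 37 C, measured viability of ERR cells exposed to compounds for 17.5 h. Cells had settled 6 h before dosing.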

[2] = qHTS assay to identify small molecule agonists of the estrogen related receptor (ERR) signaling pathway (AID 1224820)
In short: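 Following a 6 h settling period, 2,000 ERR cells per well receive DMSO-dissolved compounds by pin tool and incubate 18 h at 37 C; agonist activity is scored from One-Glo luminescence read 30 min post-addition.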

[3] = test system: estrogen-related receptor alpha (ERRalpha) with PGC-1alpha coactivator, human; assay: qHTS assay to identify small molecule antagonists of the estrogen related receptor signaling pathway with the pleiotropic PPARgamma coactivator (PGC) (AID 1224821; calls by dose curve; further: nearly all actives have a fitted effect of over 50% in size; further: potency means the concentration at half of the fitted maximal effect)
In short: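 Screening used NTP's PGC/ERR cells, dosed via pin tool with compound in DMSO alongside positive and negative controls. After 18 h at 37 C, One-Glo reagent sat 30 min at room temperature before luminescence detection.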

[4] = qHTS assay to identify small molecule antagonists of the estrogen related receptor signaling pathway with the pleiotropic PPARgamma coactivator (PGC) cell viability counter screen (AID 1224822; further: series mostly up to about 46 µM)
In short: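 Fluorescence read-out of CellTiter-Fluor after 30 min at 37 C; PGC/ERR cells, 2,000 per well, had been exposed to DMSO-dissolved compounds for 17.5 h following a 6 h pre-incubation.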

[5] = qHTS assay to identify small molecule agonists of the estrogen related receptor signaling pathway with the pleiotropic PPARgamma coactivator (PGC) (AID 1224823); further: potency means the concentration at half of the fitted maximal effect
In short: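 In this quantitative high-throughput screen, an 18 h, 37 C treatment of PGC/ERR cells with compounds in DMSO preceded a One-Glo luminescence read taken after 30 min at room temperature.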

SMILES | Potency [1] | Potency [2] | Potency [3] | Potency [4] | Potency [5]
Clc1ccc(N2CCN(Cc3c[nH]c4ncccc34)CC2)cc1 | inactive | inactive | inactive | inactive | inactive
N[C@@H](Cc1cnc[nH]1)C(=O)O | inactive | inactive | inactive | – | inactive
NC(N)=NCc1cccc(I)c1 | inactive | inactive | – | inactive | inactive
COc1ccc(NC(=O)c2ccc(-c3ccc(-c4noc(C)n4)cc3C)cc2)cc1N1CCN(C)CC1 | inactive | inactive | inactive | inactive | inactive
N[C@@H](CS(=O)O)C(=O)O | inactive | inactive | inactive | – | inactive
COCCOc1cc2ncnc(Cl)c2cc1OCCOC | inactive | inactive | – | inactive | inactive
O=C(O)c1ccccc1Nc1ccccc1 | inactive | inactive | inactive | inactive | inactive
c1ccc(CN2CCC3(CCCc4ccccc43)CC2)cc1 | inactive | inactive | inactive | inactive | inactive
O=C(Nc1ccc2c(c1)CCN(Cc1ncn[nH]1)C2)c1ccccc1-c1ccc(C(F)(F)F)cc1 | inactive | inactive | – | inactive | inactive
CC(C)(C)[C@]1(O)CCN2C[C@H]3c4ccccc4CCc4cccc(c43)[C@@H]2C1 | inactive | inactive | – | inactive | inactive
c1ccc(C(NCc2cccnc2)(c2ccccc2)c2ccccc2)cc1 | inactive | inactive | 24.6 µM (active) | – | inactive
O=[N+]([O-])c1ccc(CNc2nc(NCc3cccc(C(F)(F)F)c3)nc3nc[nH]c23)cc1 | inactive | inactive | – | inactive | inactive
Nc1nc(Cl)nc2c1ncn2[C@@H]1O[C@H](COP(=O)(O)OP(=O)(O)OP(=O)(O)O)C(O)[C@H]1O (stereo partly drawn) | inactive | inactive | inactive | inactive | 1.33 µM (active)
CN1CCc2cccc3c2C1Cc1ccc(O)c(O)c1-3 (stereo not drawn) | inactive | inactive | 26.6 µM (active) | – | inactive
CC(C)(C)c1ccc(/C=C/C(=O)Nc2ccc3c(c2)OCCO3)cc1 | inactive | inactive | inactive | inactive | inactive
COc1ccccc1N1CCN(CCN2C(=O)CC3(CCCC3)CC2=O)CC1 | inactive | inactive | – | inactive | inactive
Nc1nc(OCC2CCCCC2)c2[nH]cnc2n1 | inactive | inactive | – | inactive | inactive
N#Cc1cc([N+](=O)[O-])c2sc(C(N)=O)[n+]([O-])c2c1 | inactive | inactive | inactive | – | inactive
CCC1(O)CC2CN(CCc3c([nH]c4ccccc34)[C@@](C(=O)OC)(c3cc4c(cc3OC)N(C)C3[C@]45CCN4CC=C[C@@](CC)([C@@H](OC(C)=O)[C@]3(O)C(=O)OC)[C@H]45)C2)C1 (stereo partly drawn) | inactive | inactive | – | inactive | –
CCCCCCCC/C=C\CCCCCCCC(=O)NCCc1ccc(O)c(O)c1 | inactive | inactive | inactive | – | inactive
Fc1ccc2[nH]c(CN3CCN(c4ccccn4)CC3)cc2c1 | inactive | inactive | inactive | inactive | inactive
CC(C)(CO)Cc1cc(C(C)(C)C)c(O)c(C(C)(C)C)c1 | inactive | inactive | inactive | inactive | inactive
O=C(O)C1CCCNC1 (stereo not drawn) | inactive | inactive | inactive | inactive | inactive
O=C(O)c1ccccc1Nc1cccc(OCc2ccc3ccccc3n2)c1 | inactive | inactive | inactive | inactive | inactive
COC(=O)[C@H](NC(=O)c1cc(-c2ccccc2)nc2ccccc12)c1ccccc1 | inactive | inactive | inactive | inactive | inactive
c1ccc(C(NCCNC(c2ccccc2)c2ccccc2)c2ccccc2)cc1 | inactive | inactive | – | inactive | inactive
N=C(N)c1ccc(OCCCCCOc2ccc(C(=N)N)cc2)cc1 (tested in a mixture with another compound) | inactive | inactive | – | inactive | inactive
O=C(O)C1=CCCN(CCON=C(c2ccccc2)c2ccccc2)C1 | inactive | inactive | inactive | inactive | inactive
COC(=O)c1c(C)[nH]c(C)c1C(=O)c1ccccc1Cc1ccccc1 | inactive | inactive | inactive | inactive | inactive
